# Results filed as inconclusive are left out. A call without a number means that no potency is given here. Unmarked numbers belong to inactive results. Activity calls are given as the source filed them. Unless noted, calls follow the shape of the dose curve; as a rule, active = well fitted curve in the direction sought with a large enough effect; inconclusive = small, poorly fitted or top-dose-only effect, or another doubt; inactive = no such curve, though single readings can be large; an effect the other way counts as inactive or inconclusive.
# What was measured:
# [1] = molecular target: ATP-dependent 6-phosphofructokinase (Trypanosoma brucei brucei) (UniProt O15648); assay: qHTS Assay to Find Inhibitors of T. brucei phosphofructokinase: hit validation (AID 492961);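 also: luminescence reports ADP formed as PFK phosphorylates fructose-6-phosphate with ATP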
# Chain of ATP-dependent 6-phosphofructokinase (Trypanosoma brucei brucei) (O15648 whole entry, looked up): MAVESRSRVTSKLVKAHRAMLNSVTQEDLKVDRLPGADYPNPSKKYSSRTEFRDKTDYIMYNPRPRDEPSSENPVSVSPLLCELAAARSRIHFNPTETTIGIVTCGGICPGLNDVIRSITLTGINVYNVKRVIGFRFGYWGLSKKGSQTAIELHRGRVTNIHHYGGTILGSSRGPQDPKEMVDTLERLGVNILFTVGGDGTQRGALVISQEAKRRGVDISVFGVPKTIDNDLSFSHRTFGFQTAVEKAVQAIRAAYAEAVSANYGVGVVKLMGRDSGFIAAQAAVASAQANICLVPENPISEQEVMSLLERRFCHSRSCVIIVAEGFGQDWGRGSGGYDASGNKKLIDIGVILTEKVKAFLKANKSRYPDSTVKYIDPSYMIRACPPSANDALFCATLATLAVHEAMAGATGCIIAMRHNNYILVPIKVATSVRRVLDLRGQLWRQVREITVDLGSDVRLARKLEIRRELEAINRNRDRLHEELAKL
# Method in brief: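 Inhibition of parasite PFK is measured as reduced ADP formation, quantified via luciferase after ATP depletion. Assay used 0.1 mM ATP, 0.5 mM F6P, 1.25 nM enzyme, 45 min incubation.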
# [2] = molecular target: Luciferin 4-monooxygenase (Photinus pyralis) (UniProt P08659); assay: Biochemical firefly luciferase enzyme assay for NPC (AID 624030);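 also: purified P. pyralis luciferase at 10 nM with luciferin and ATP substrate; nearly all actives have a fitted effect of over 70% in size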
# Chain of Luciferin 4-monooxygenase (Photinus pyralis) (P08659 whole entry, looked up): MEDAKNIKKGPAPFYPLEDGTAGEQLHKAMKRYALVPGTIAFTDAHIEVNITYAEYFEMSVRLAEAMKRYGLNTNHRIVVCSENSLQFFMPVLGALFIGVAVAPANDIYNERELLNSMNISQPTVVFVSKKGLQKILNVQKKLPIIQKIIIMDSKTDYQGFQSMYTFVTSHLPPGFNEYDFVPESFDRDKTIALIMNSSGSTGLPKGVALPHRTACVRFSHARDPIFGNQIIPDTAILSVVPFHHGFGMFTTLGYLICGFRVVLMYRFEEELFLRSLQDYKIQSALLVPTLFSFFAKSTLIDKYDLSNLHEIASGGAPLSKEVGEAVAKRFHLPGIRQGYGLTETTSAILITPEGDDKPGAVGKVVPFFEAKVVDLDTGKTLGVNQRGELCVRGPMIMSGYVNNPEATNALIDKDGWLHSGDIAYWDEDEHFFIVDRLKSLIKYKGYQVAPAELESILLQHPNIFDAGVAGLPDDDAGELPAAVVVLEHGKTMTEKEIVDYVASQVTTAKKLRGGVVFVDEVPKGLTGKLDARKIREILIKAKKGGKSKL
# Method in brief: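 Purified P. pyralis luciferase at 10 nM in 50 mM Tris Acetate (final), luminescence read within 5 minutes of enzyme addition to compounds. Activity normalised to PTC124 versus DMSO; concentration-response curves classed by r2, magnitude and activity.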
# [3] = S16 Schwann cell PMP22 intronic element beta-lactamase assay (AID 624044; calls by dose curve; also: nearly all actives have a fitted effect of over 15% in size); settings: S16 rat Schwann cells, PMP22 element beta-lactamase FRET, 24 h; ratio activity, negative = inhibition: at 38.3 µM (top of the series) unless noted
# Method in brief: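 Beta-lactamase reporter under a PMP22 intronic regulatory element in stable S16 rat Schwann cells; 24 h compound exposure. 460 nm blue signal normalized between DMSO (0%) and potassium clavulanate, with 535 nm FRET tracking viability; curves classed by r2 and response.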
# [4] = molecular target: Glutathione peroxidase 1 (Homo sapiens) (UniProt P07203); assay: Primary qHTS Assay for Inhibitors of Recombinant Selenoprotein Glutathione Peroxidase 1 (GPX1) (AID 1845191); also: nearly all actives have a fitted effect of over 65% in size
# Chain of Glutathione peroxidase 1 (Homo sapiens) (P07203 whole entry, looked up): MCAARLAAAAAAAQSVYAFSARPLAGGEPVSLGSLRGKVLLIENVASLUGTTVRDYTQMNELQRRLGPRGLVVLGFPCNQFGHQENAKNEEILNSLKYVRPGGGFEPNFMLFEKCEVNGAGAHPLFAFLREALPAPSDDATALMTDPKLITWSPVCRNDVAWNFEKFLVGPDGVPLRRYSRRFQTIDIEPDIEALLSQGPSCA
# Method in brief: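 GR-coupled readout: NADPH consumption tracked by fluorescence, ex 340/em 450 nm, at t=0 and after 15 min at RT. Final mix 10 nM GPX1, 1 mM GSH, 0.5 mM CHP, 0.5 mM NADPH, 100 nM GR, 0.01% BSA, following 30 min enzyme–compound preincubation.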
# [5] = molecular target: Phospholipid hydroperoxide glutathione peroxidase GPX4 (Homo sapiens) (UniProt P36969); assay: Primary qHTS Assay for Inhibitors of Recombinant Selenoprotein Glutathione Peroxidase 4 (GPX4) (AID 1845192); also: nearly all actives have a fitted effect of over 65% in size
# Chain of Phospholipid hydroperoxide glutathione peroxidase GPX4 (Homo sapiens) (P36969 whole entry, looked up): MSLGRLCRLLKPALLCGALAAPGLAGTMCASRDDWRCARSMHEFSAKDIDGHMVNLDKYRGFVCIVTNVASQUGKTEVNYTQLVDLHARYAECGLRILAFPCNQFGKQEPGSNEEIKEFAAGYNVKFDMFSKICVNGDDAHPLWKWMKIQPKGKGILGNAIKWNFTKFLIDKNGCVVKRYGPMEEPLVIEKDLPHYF
# Method in brief: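 Steps: GPX4 plus compound, 30 min RT; add GR/GSH/NADPH master mix; start with cumene hydroperoxide; read 340/450 nm fluorescence at 0 and 15 min. Finals were 200 nM GPX4, 1 mM GSH, 0.5 mM CHP, 0.5 mM NADPH, 100 nM GR.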
# [6] = qHTS profiling for inhibitors of Plasmodium falciparum proliferation (AID 504749); also: nearly all actives have a fitted effect of over 60% in size; also: potency is read from the fitted curve at half-maximal effect; settings: P. falciparum in erythrocytes, SYBR Green DNA, 72 h, at 28.7 µM (top of the series)
# Method in brief: (§1)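 Each compound contacts P. falciparum-infected red blood cells for 72 h at 37 C; lysis buffer (Tris, EDTA, saponin, Triton X, SYBR Green I) is added and fluorescence measured next morning; values normalized to controls.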
# 3D7 = assay: as above; settings: P. falciparum in erythrocytes, SYBR Green DNA, 72 h; series mostly up to 28.7 µM
# Method in brief: as §1
# 7G8 = assay: as above; settings: P. falciparum in erythrocytes, SYBR Green DNA, 72 h; series mostly up to 12.8 µM
# Method in brief: as §1
# AA1029 = assay: as above; settings: P. falciparum in erythrocytes, SYBR Green DNA, 72 h; series mostly up to 28.7 µM
# Method in brief: as §1
# ATS189 = assay: as above; settings: P. falciparum in erythrocytes, SYBR Green DNA, 72 h; series mostly up to 28.7 µM
# Method in brief: as §1
# ATS95 = assay: as above; settings: P. falciparum in erythrocytes, SYBR Green DNA, 72 h; series mostly up to 28.7 µM
# Method in brief: as §1
# C2A = assay: as above; settings: P. falciparum in erythrocytes, SYBR Green DNA, 72 h; series mostly up to 28.7 µM
# Method in brief: as §1
# CP185 = assay: as above; settings: P. falciparum in erythrocytes, SYBR Green DNA, 72 h; series mostly up to 28.7 µM
# Method in brief: as §1
# CP191 = assay: as above; settings: P. falciparum in erythrocytes, SYBR Green DNA, 72 h; series mostly up to 28.7 µM
# Method in brief: as §1
# CP192 = assay: as above; settings: P. falciparum in erythrocytes, SYBR Green DNA, 72 h; series mostly up to 28.7 µM
# Method in brief: as §1
# CP194 = assay: as above; settings: P. falciparum in erythrocytes, SYBR Green DNA, 72 h; series mostly up to 28.7 µM
# Method in brief: as §1
# CP201 = assay: as above; settings: P. falciparum in erythrocytes, SYBR Green DNA, 72 h; series mostly up to 28.7 µM
# Method in brief: as §1
# CP211 = assay: as above; settings: P. falciparum in erythrocytes, SYBR Green DNA, 72 h; series mostly up to 28.7 µM
# Method in brief: as §1
# CP215 = assay: as above; settings: P. falciparum in erythrocytes, SYBR Green DNA, 72 h; series mostly up to 28.7 µM
# Method in brief: as §1
# CP217 = assay: as above; settings: P. falciparum in erythrocytes, SYBR Green DNA, 72 h; series mostly up to 28.7 µM
# Method in brief: as §1
# CP238 = assay: as above; settings: P. falciparum in erythrocytes, SYBR Green DNA, 72 h; series mostly up to 28.7 µM
# Method in brief: as §1
# CP247 = assay: as above; settings: P. falciparum in erythrocytes, SYBR Green DNA, 72 h; series mostly up to 28.7 µM
# Method in brief: as §1
# CP250 = assay: as above; settings: P. falciparum in erythrocytes, SYBR Green DNA, 72 h; series mostly up to 12.8 µM
# Method in brief: as §1
# CP252 = assay: as above; settings: P. falciparum in erythrocytes, SYBR Green DNA, 72 h; series mostly up to 12.8 µM
# Method in brief: as §1
# CP256 = assay: as above; settings: P. falciparum in erythrocytes, SYBR Green DNA, 72 h; series mostly up to 28.7 µM
# Method in brief: as §1
# CP260 = assay: as above; settings: P. falciparum in erythrocytes, SYBR Green DNA, 72 h; series mostly up to 28.7 µM
# Method in brief: as §1
# CP262 = assay: as above; settings: P. falciparum in erythrocytes, SYBR Green DNA, 72 h; series mostly up to 28.7 µM
# Method in brief: as §1
# CP265 = assay: as above; settings: P. falciparum in erythrocytes, SYBR Green DNA, 72 h; series mostly up to 12.8 µM
# Method in brief: as §1
# CP266 = assay: as above; settings: P. falciparum in erythrocytes, SYBR Green DNA, 72 h; series mostly up to 12.8 µM
# Method in brief: as §1
# CP268 = assay: as above; settings: P. falciparum in erythrocytes, SYBR Green DNA, 72 h; series mostly up to 28.7 µM
# Method in brief: as §1
# CP269 = assay: as above; settings: P. falciparum in erythrocytes, SYBR Green DNA, 72 h; series mostly up to 28.7 µM
# Method in brief: as §1
# CP286 = assay: as above; settings: P. falciparum in erythrocytes, SYBR Green DNA, 72 h; series mostly up to 28.7 µM
# Method in brief: as §1
# CP291 = assay: as above; settings: P. falciparum in erythrocytes, SYBR Green DNA, 72 h; series mostly up to 28.7 µM
# Method in brief: as §1
# CP297 = assay: as above; settings: P. falciparum in erythrocytes, SYBR Green DNA, 72 h; series mostly up to 28.7 µM
# Method in brief: as §1
# CP305 = assay: as above; settings: P. falciparum in erythrocytes, SYBR Green DNA, 72 h; series mostly up to 28.7 µM
# Method in brief: as §1
# CP315 = assay: as above; settings: P. falciparum in erythrocytes, SYBR Green DNA, 72 h; series mostly up to 28.7 µM
# Method in brief: as §1
# CP325 = assay: as above; settings: P. falciparum in erythrocytes, SYBR Green DNA, 72 h; series mostly up to 28.7 µM
# Method in brief: as §1
# CP329 = assay: as above; settings: P. falciparum in erythrocytes, SYBR Green DNA, 72 h; series mostly up to 28.7 µM
# Method in brief: as §1
# CP335 = assay: as above; settings: P. falciparum in erythrocytes, SYBR Green DNA, 72 h; series mostly up to 12.8 µM
# Method in brief: as §1
# DIV14 = assay: as above; settings: P. falciparum in erythrocytes, SYBR Green DNA, 72 h; series mostly up to 28.7 µM
# Method in brief: as §1
# Dd2 = assay: as above; settings: P. falciparum in erythrocytes, SYBR Green DNA, 72 h; series mostly up to 28.7 µM
# Method in brief: as §1
# ECU = assay: as above; settings: P. falciparum in erythrocytes, SYBR Green DNA, 72 h; series mostly up to 28.7 µM
# Method in brief: as §1
# FAB9 = assay: as above; settings: P. falciparum in erythrocytes, SYBR Green DNA, 72 h; series mostly up to 28.7 µM
# Method in brief: as §1
# GB4 = assay: as above; settings: P. falciparum in erythrocytes, SYBR Green DNA, 72 h; series mostly up to 28.7 µM
# Method in brief: as §1
# ICS = assay: as above; settings: P. falciparum in erythrocytes, SYBR Green DNA, 72 h; series mostly up to 28.7 µM
# Method in brief: as §1
# JCK = assay: as above; settings: P. falciparum in erythrocytes, SYBR Green DNA, 72 h; series mostly up to 28.7 µM
# Method in brief: as §1
# P94_40 = assay: as above; settings: P. falciparum in erythrocytes, SYBR Green DNA, 72 h; series mostly up to 28.7 µM
# Method in brief: as §1
# PC49 = assay: as above; settings: P. falciparum in erythrocytes, SYBR Green DNA, 72 h; series mostly up to 28.7 µM
# Method in brief: as §1
# TAB109 = assay: as above; settings: P. falciparum in erythrocytes, SYBR Green DNA, 72 h; series mostly up to 12.8 µM
# Method in brief: as §1
# TAB113 = assay: as above; settings: P. falciparum in erythrocytes, SYBR Green DNA, 72 h; series mostly up to 28.7 µM
# Method in brief: as §1
smiles,measurement,setting,value
C[C@]12CC[C@H](O)C[C@H]1CCC1C2CC[C@]2(C)[C@@H](c3ccc(=O)oc3)C[C@H]3O[C@]132 (stereo partly specified),Potency,[1],inactive
same,Potency,[2],inactive
same,Potency,[3],inactive
same,Potency,[4],inactive
same,Potency,[5],inactive
same,"activity, negative = inhibition",[6]; parasite line A,-25.7%
same,"activity, negative = inhibition",[6]; parasite line B,-8.73%
same,Potency,3D7,inactive
same,Potency,7G8,11.2 µM (active)
same,Potency,AA1029,inactive
same,Potency,ATS189,inactive
same,Potency,ATS95,inactive
same,Potency,C2A,inactive
same,Potency,CP185,inactive
same,Potency,CP191,inactive
same,Potency,CP192,inactive
same,Potency,CP194,inactive
same,Potency,CP201,inactive
same,Potency,CP211,inactive
same,Potency,CP215,inactive
same,Potency,CP217,inactive
same,Potency,CP238,inactive
same,Potency,CP247,inactive
same,Potency,CP250,inactive
same,Potency,CP252,inactive
same,Potency,CP256,inactive
same,Potency,CP260,inactive
same,Potency,CP262,inactive
same,Potency,CP265,inactive
same,Potency,CP266,inactive
same,Potency,CP268,inactive
same,Potency,CP269,inactive
same,Potency,CP286,inactive
same,Potency,CP291,inactive
same,Potency,CP297,inactive
same,Potency,CP305,inactive
same,Potency,CP315,inactive
same,Potency,CP325,inactive
same,Potency,CP329,inactive
same,Potency,CP335,inactive
same,Potency,DIV14,13.5 µM (active)
same,Potency,Dd2,inactive
same,Potency,ECU,inactive
same,Potency,FAB9,inactive
same,Potency,GB4,inactive
same,Potency,ICS,7.08 µM (active)
same,Potency,JCK,inactive
same,Potency,P94_40,inactive
same,Potency,PC49,inactive
same,Potency,TAB109,inactive
same,Potency,TAB113,inactive
